Hits are enriched below; roughly 1.2% of the tested compounds scored in any of these assays.
S1P2 blocker: human S1P2 receptor antagonists, primary screen, cell-based | Sphingosine 1-phosphate receptor 2 (Homo sapiens), O95136 | cell-based S1P2 antagonist assay, inhibition at 5 uM | inhibition, % at 5 µM | actives 0.21% (n = 97,000) | AID 736, 2007; in the data active = inhibition above about 45%;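 note: CRE beta-lactamase reporter cells expressing human S1P2 stimulated with S1P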
S1P2 ag: S1P2 receptor agonists, primary screen, cell-based. Sphingosine 1-phosphate receptor 2 (Homo sapiens), O95136. S1P2-expressing cell line, agonist reporter read-out. activation, % at 4.5 µM. actives 0.46% (n = 97,000). AID 729, 2007; in the data active = activation above about 16%
GALR2 blocker: GALR2 antagonists in receptor-expressing cells, primary screen. AID 828, 2007. actives 0.39% (n = 140,000). antagonist mode. inhibition, % at 4 µM. Galanin receptor type 2 (Homo sapiens), O43603; in the data active = inhibition above about 27%;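 note: cells stimulated with galanin 1-16 at roughly its EC80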
Target sequence (O43603 whole entry, looked up): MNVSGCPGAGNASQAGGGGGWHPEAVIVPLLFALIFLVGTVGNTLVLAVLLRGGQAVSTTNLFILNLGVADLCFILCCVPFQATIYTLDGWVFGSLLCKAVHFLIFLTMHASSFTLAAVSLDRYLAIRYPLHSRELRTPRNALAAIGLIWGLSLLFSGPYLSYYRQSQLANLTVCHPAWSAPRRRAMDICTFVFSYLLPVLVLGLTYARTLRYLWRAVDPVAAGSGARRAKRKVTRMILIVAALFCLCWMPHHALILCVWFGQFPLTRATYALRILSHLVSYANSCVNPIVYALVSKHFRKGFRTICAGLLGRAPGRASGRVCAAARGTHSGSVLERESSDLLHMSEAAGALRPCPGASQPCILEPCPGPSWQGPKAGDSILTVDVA
GALR2 agonist: GALR2 receptor agonists, primary screen, cell-based; actives 0.48% (n = 140,000); activation, % (test concentration not listed); AID 803, 2007; GALR2-expressing cells, agonist activation read-out; Galanin receptor type 2 (Homo sapiens), O43603; in the data active = activation above about 5%, passing the limit was not always enough
GALR2 agon conf: GALR2 agonists, retest of hits, confirmation, cell-based; shares compounds with GALR2 agonist; GALR2-expressing cells, agonist activation; activation, % at 5.6 µM; actives 10% (n = 460); in the data active = activation above about 8.4%
BLA act counter: activators of NFAT-driven beta-lactamase reporter, confirmation, counter-screen for GALR2 agonist project, CHO NFAT-bla cells, FRET readout. activation, % at 5.6 µM. beta-lactamase FRET activation. actives 10% (n = 460). shares compounds with GALR2 agonist. AID 865, 2007;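 active = activation above the screen-wide mean activation plus 3 SD, cut at about 8% in these data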
A number is an active result; – = inactive; · = not tested or not shown.

SMILES	S1P2 blocker	S1P2 ag	GALR2 blocker	GALR2 agonist	GALR2 agon conf	BLA act counter
O=C(Nc1nccs1)c1cc2c(s1)-c1ccccc1OC2	–	–	–	–	·	·
CC(C)(C)c1cc(CCC(=O)NNC(=S)NC(=O)c2ccccc2)cc(C(C)(C)C)c1O	·	·	–	35	37	29
Cc1ccc(C(C(=O)NC2CCCCC2)N2CCC3(CC2)OCCO3)cc1 (stereo not given)	–	–	–	–	·	·
Cc1ccc(-n2c(COc3c(C)cccc3C)nnc2SCC(=O)Nc2nccs2)cc1	–	–	–	65	–	–
Cc1ccc(NC2=C(Cl)C(=O)OC2OC(=O)c2ccco2)cc1 (stereo not given)	–	–	–	35	–	–
O=C(NNC(=O)C(c1ccccc1)c1ccccc1)c1ccccn1	·	·	–	–	·	·
O=C(Nc1ccncc1)c1ccc2c(c1)C(=O)N(C1CCCCC1)C2=O	–	–	–	36	–	–
CC(=O)Nc1ccc2[nH]c(C)c(CC=C(Cl)Cl)c(=O)c2c1	–	–	–	14	–	–
COc1ccc2cc(C(c3nnnn3C3CCCC3)N3CCCCCC3)c3nnnn3c2c1 (stereo not given)	–	–	–	–	·	·
COc1ccccc1N1CCN(C(CNS(=O)(=O)c2ccccc2)c2cccnc2)CC1 (stereo not given)	–	–	–	–	–	–
O=C(NC1(C(F)(F)F)C(=O)Nc2c1c(=O)[nH]c(=O)n2-c1ccccc1)c1ccncc1 (stereo not given)	–	–	–	–	·	·
CCOC(=O)c1sc2nccc(N(C)C)c2c1N=CNOCc1ccccc1	–	–	–	–	·	·
COC(=O)c1ccc2c(c1)C(C)(C)C(/C=C/c1ccccc1O)=[N+]2C	–	–	–	13	–	–
CC(=O)c1nn(-c2ccc(Br)cc2)cc1C(=O)c1ccccc1	·	·	–	8.6	–	–
COc1ccc(C2c3c(oc4ccc(Cl)cc4c3=O)C(=O)N2Cc2ccco2)cc1OC (stereo not given)	·	·	–	21	–	–
Cc1ccc(S(=O)(=O)N2CCN(C(=O)COc3ccc(NC(=O)c4ccco4)cc3)CC2)cc1	–	–	–	13	–	–
O=C(CCc1ccccc1)NNC(=S)NC(=O)c1ccccc1	–	–	–	–	·	·
CCOc1ccc(NC(=S)NC(C)c2cccs2)cc1 (stereo not given)	·	·	–	–	·	·
Nc1c(-c2cccc(Cl)c2)cnn1-c1cccc(C(F)(F)F)c1	–	–	–	–	·	·
CC(=O)c1cc(C#N)c(Oc2ccc(Cl)cc2Cl)nc1C	–	–	–	–	·	·
COc1ccc(NC(=O)COc2ccccc2)c(OC)c1	–	–	–	16	–	–
NC(CC(=O)OC1CCCCC1)C(=O)OC1CCCCC1 (stereo not given)	–	–	–	–	–	–
Nc1c(C(=O)NCc2ccccc2)c2nc3ccccc3nc2n1CCCN1CCOCC1	·	·	–	16	11	23
O=C(Cc1ccccc1)N/N=C/c1ccc(-c2ccc([N+](=O)[O-])cc2)o1	·	·	–	–	·	·
Cc1cc(C)n2nc(Cc3ccccc3)nc2n1	–	–	–	–	·	·
SMILES	S1P2 blocker	S1P2 ag	GALR2 blocker	GALR2 agonist	GALR2 agon conf	BLA act counter
CCC(C)C(NC(=O)c1ccccc1NC(=O)c1ccc(OC)cc1)C(=O)NCc1ccco1 (stereo not given)	–	–	–	14	–	–
O=C(CSc1nc2cccnc2n1Cc1ccccc1)NC1CCCCC1	–	–	–	–	·	·
O=C1CCC/C(=N/NC(=O)c2ccc(CN3c4cccc5cccc(c45)S3(=O)=O)cc2)C1	·	·	–	–	·	·
CC(Cc1ccccc1)C(=O)N[C@@H](CO)Cc1ccccc1 (stereo not given in full)	·	·	–	23	–	–
Cc1nnc(SCC(=O)c2cc(C)n(-c3ccc4c(c3)OCO4)c2C)s1	–	–	–	–	–	–
C(=C\c1ccco1)/C1=NN(c2ccccc2)C(c2ccco2)C1 (stereo not given)	·	·	–	72	27	39
O=C1CCC/C(=N/NC(=O)C2CCN(S(=O)(=O)c3cccs3)CC2)C1	·	·	–	–	·	·
O=S(=O)(c1cccc2ccccc12)n1nnc2ccccc21	–	–	–	94	–	–
CCN(CC)C(c1ccc(F)cc1)c1nnnn1C1CCCCC1 (stereo not given)	–	–	–	9.8	–	–
O=C(Cn1c2ccccc2c(=O)c2ccccc21)Nc1ccccc1F	·	·	–	15	–	–
O=C(CSc1nnnn1-c1cccc(Cl)c1)Nc1ccc2c(c1)CCC2	·	·	–	8.8	–	–
N#Cc1cc2c(=O)n3ccccc3nc2n(Cc2cccnc2)c1=N	–	–	–	–	·	·
CC1(c2cc(C(F)(F)F)n3nc(C(=O)O)cc3n2)CC1	–	–	–	–	·	·
CCOc1ccc(OCC)c(NC(=O)CSc2nc3c(c(=O)n(C)c(=O)n3C)n2CC)c1	–	–	–	–	·	·
COc1ccccc1-c1nnc(SCC(=O)NCc2c(C)c(Cl)cc(C(C)C)c2O)o1	–	–	–	–	·	·
C#CCNc1cc(C)nc2ncnn12	–	–	–	13	–	–
O=C(Cn1c(COc2ccccc2)nc2ccccc21)Nc1cc(Cl)ccc1Cl	·	·	–	10	–	–
Cc1cccc(NC(=O)Cn2cnc3ccccc3c2=O)c1C	–	–	–	–	·	·
Cn1nccc1C(=O)Nn1cnnc1	–	–	–	20	–	–
COC(=O)c1cc2ccsc2n1CC(=O)Nc1cc(C)cc(C)c1	–	–	–	–	–	–
COc1ccccc1-c1c(C(F)(F)F)oc2cc(OCC(=O)Nc3cc(C)ccc3C)ccc2c1=O	·	·	–	–	·	·
CCCCn1c(SCC(=O)N2CCC(C)CC2)nc2cc(S(N)(=O)=O)ccc21	–	–	–	–	·	·
CCN(CC)S(=O)(=O)c1ccc(-c2nnc(SCC(C)=O)o2)cc1	–	–	–	–	–	–
CCN(CC)C(c1ccc(C)cc1)c1nnnn1C1CCCCC1 (stereo not given)	–	–	–	–	·	·
Cc1noc2ncnc(Oc3ccccc3)c12	–	–	–	–	·	·
SMILES	S1P2 blocker	S1P2 ag	GALR2 blocker	GALR2 agonist	GALR2 agon conf	BLA act counter
COc1ccc2ccccc2c1/C=N/NC(=O)c1sc(N)c(C#N)c1C	·	·	–	12	–	–
Cn1c(=N)c(S(=O)(=O)c2ccc(F)cc2)cc2c(=O)n3ccccc3nc21	–	–	–	–	·	·
Cc1cc(C)c(-c2c(O)c3cnn(-c4ccccc4)c3[nH]c2=O)c(C)c1	·	·	–	34	–	–
COc1ccccc1NC(=S)Nc1ccccn1	·	·	–	44	–	–
Cc1sc2nc(SCc3ccccc3)n(Cc3ccco3)c(=O)c2c1C	–	–	–	–	·	·
CC(C)c1nnc(NC(=O)CCC(=O)NC2CCCc3ccccc32)s1 (stereo not given)	·	·	–	–	·	·

Screens from PubChem.
